The values that follow come from PubChem BioAssay (NCI).

Test systems include SR leukemia; RPMI-8226 leukemia; OVCAR-8 ovarian; OVCAR-5 ovarian; OVCAR-4 ovarian; SK-OV-3 ovarian; IGROV1 ovarian; HS 578T breast; NCI/ADR-RES ovarian; T-47D breast; BT-549 breast; MDA-MB-435 melanoma; SW-620 colon; MCF7 breast; HCT-116 colon; HCC-2998 colon; KM12 colon; MDA-MB-468 breast; OVCAR-3 ovarian.
Test in all cases: NCI-60 one-dose screen, 48 h (100 = growth as untreated, 0 = no growth, -100 = all killed)
Holding throughout (settings): 10 µM unless noted

The panel holds about 83,000 compounds, 20% with a hit somewhere; the sample as a whole holds those more often.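 Note: values are percent growth. 100 is the growth of untreated cells, values between 100 and 0 indicate rising inhibition; between -100 and 0 indicates cell death.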 Unmarked numbers belong to inactive results. Calls of active or inactive are those of the source. How the source made its calls: active means growth percent below 10; inactive means the rest.

Take `COc1cc2c3c(n(CCCN4CCC[C@@H]4CO)c(=O)c2cc1OC)-c1cc2c(cc1C3=O)OCO2`: the growth with SR leukemia is -25.5% (active); in the experiment with RPMI-8226 leukemia, -28.4% (active); in the experiment with OVCAR-8 ovarian, -76.8% (active); with OVCAR-5 ovarian, -98.7% (active); with OVCAR-4 ovarian, -82.2% (active); in the experiment on SK-OV-3 ovarian, 27.1%. Also, the growth with IGROV1 ovarian was -88.9% (active); in the experiment on HS 578T breast, -6.35% (active); in the experiment on NCI/ADR-RES ovarian, -67.4% (active); with T-47D breast it was 49.3%; in the experiment on BT-549 breast it was 34.9%; in the experiment with MDA-MB-435 melanoma it was -86.8% (active). Also, the growth with SW-620 colon is -77.8% (active); in the experiment with MCF7 breast, -84.9% (active); in the experiment on HCT-116 colon, -59.1% (active); in the experiment with HCC-2998 colon, -99.4% (active); in the experiment with KM12 colon, -98.2% (active); with MDA-MB-468 breast it was -92.4% (active).
Turning to `Cc1occc1C(=O)NN1C(=O)/C(=C/C=C/c2ccc([N+](=O)[O-])o2)SC1=S`, the growth in the experiment with SR leukemia was 5.76% (active); with RPMI-8226 leukemia, -8.57% (active); in the experiment with OVCAR-8 ovarian it was -53.9% (active); in the experiment on OVCAR-5 ovarian it was -93.3% (active); in the experiment on OVCAR-4 ovarian it was -85% (active); in the experiment on SK-OV-3 ovarian, 20.1%. The growth is -87.6% (active) in the experiment on IGROV1 ovarian; -100% (active) in the experiment on OVCAR-3 ovarian; -15.9% (active) in the experiment on T-47D breast; -91% (active) in the experiment on BT-549 breast; -66.2% (active) in the experiment with MDA-MB-435 melanoma; -43.2% (active) with SW-620 colon. The growth in the experiment on MCF7 breast is -33% (active); with HCT-116 colon, -73.2% (active); with HCC-2998 colon, -75% (active); with KM12 colon, -66.2% (active); with MDA-MB-468 breast, -52.3% (active).
Consider `O=c1[nH]n(C(=S)N/N=C/c2ccccc2Cl)c(=O)c2ccccc12`, for which the growth with SR leukemia is -13.8% (active); in the experiment on RPMI-8226 leukemia it was -1.71% (active); in the experiment with OVCAR-8 ovarian, 4.91% (active); with OVCAR-5 ovarian, 9.48% (active); in the experiment on OVCAR-4 ovarian it was 33%; in the experiment on SK-OV-3 ovarian, 23.4%. Besides, the growth with IGROV1 ovarian was 7.53% (active); in the experiment on OVCAR-3 ovarian, 24%; in the experiment on NCI/ADR-RES ovarian, -9.23% (active); in the experiment on T-47D breast, 12.2%; with BT-549 breast it was -57.5% (active); with MCF7 breast it was 10.7%. For the same molecule, the growth was -83.4% (active) in the experiment with HCT-116 colon, -36.5% (active) in the experiment on HCC-2998 colon, 8.85% (active) in the experiment on KM12 colon and -26.7% (active) in the experiment with MDA-MB-468 breast.
Turning to `CSc1ccccc1NC(=O)c1ccc2nnn(/C(C#N)=C/c3ccccn3)c2c1`, the growth in the experiment on SR leukemia is -5.23% (active); in the experiment on RPMI-8226 leukemia, -29% (active); with OVCAR-8 ovarian, -86.6% (active); in the experiment on OVCAR-5 ovarian, -95% (active); in the experiment with OVCAR-4 ovarian it was -96.5% (active); in the experiment with SK-OV-3 ovarian, 63.1%. Besides, the growth in the experiment with IGROV1 ovarian was -81.8% (active); in the experiment on OVCAR-3 ovarian it was -81.9% (active); in the experiment on NCI/ADR-RES ovarian, -44.2% (active); with T-47D breast it was -73.2% (active); with BT-549 breast, -99.5% (active); in the experiment on MDA-MB-435 melanoma it was -55.8% (active). The growth with MCF7 breast is -81.4% (active); in the experiment with HCT-116 colon it was -96.5% (active); in the experiment with HCC-2998 colon it was -97.8% (active); in the experiment with KM12 colon, -66.9% (active); in the experiment with MDA-MB-468 breast, -92% (active).
On to `Cc1cc(=O)oc2cc(OCCCCOc3ccc(/C=C/C(=O)Nc4ccccc4N)cc3)ccc12`, for which the growth in the experiment with SR leukemia was 56.4%; with RPMI-8226 leukemia, 18.7%; with OVCAR-8 ovarian it was 85.2%; in the experiment on OVCAR-5 ovarian, 84.8%; in the experiment on OVCAR-4 ovarian, 73.1%; with SK-OV-3 ovarian, 92.1%. Moreover, the growth in the experiment on IGROV1 ovarian is 81.7%; in the experiment with HS 578T breast, 118%; with NCI/ADR-RES ovarian it was 74.3%; with T-47D breast, 31.4%; in the experiment on BT-549 breast, -23.9% (active); in the experiment on MDA-MB-435 melanoma it was 78.3%. Besides, the growth in the experiment on SW-620 colon was 71.9%; in the experiment on MCF7 breast, 18.6%; in the experiment with HCT-116 colon, 45.6%; in the experiment with HCC-2998 colon, 89%; with KM12 colon, 31.2%; in the experiment with MDA-MB-468 breast, 34.2%.
`N#Cc1c(-c2cccnc2)cc(-c2ccc3ccccc3c2)[nH]c1=O`: the growth with SR leukemia is 73.7%; in the experiment on RPMI-8226 leukemia it was 51.5%; in the experiment on OVCAR-8 ovarian, 78%; in the experiment on OVCAR-5 ovarian, 106%; in the experiment with OVCAR-4 ovarian it was 64.6%; with SK-OV-3 ovarian, 112%. Also, the growth in the experiment with IGROV1 ovarian was 97.6%; in the experiment on OVCAR-3 ovarian, 102%; with NCI/ADR-RES ovarian it was 75.3%; with T-47D breast, 93%; in the experiment with BT-549 breast, 57.6%; with MCF7 breast it was 60.5%. For the same molecule, the figures for the growth with HCT-116 colon, in the experiment with HCC-2998 colon and with KM12 colon were 80%, 96.4% and 92.9%, respectively.
Take `COc1ccc(-c2cc(C(=O)NCc3ccccc3)nn2-c2ccc(S(C)(=O)=O)cc2)cc1OC`: the growth in the experiment on SR leukemia is 82.3%; in the experiment on RPMI-8226 leukemia, 86.9%; with OVCAR-8 ovarian, 100%; in the experiment with OVCAR-5 ovarian, 102%; with OVCAR-4 ovarian, 94.3%; in the experiment with SK-OV-3 ovarian it was 105%. Also, the growth in the experiment on IGROV1 ovarian is 122%; with OVCAR-3 ovarian, 115%; with NCI/ADR-RES ovarian it was 107%; in the experiment on T-47D breast, 91.1%; in the experiment with BT-549 breast, 104%; in the experiment on MDA-MB-435 melanoma, 105%. Moreover, the growth with MCF7 breast was 95.2%; in the experiment on HCT-116 colon it was 102%; in the experiment on HCC-2998 colon it was 117%; in the experiment with KM12 colon, 102%; in the experiment with MDA-MB-468 breast, 100%.
On to `O=C(COc1ccc(NC(=O)Nc2ccc(Cl)cc2)cc1)N/N=C/c1ccccc1`, for which the growth was 6.18% (active) in the experiment on SR leukemia; -23.5% (active) in the experiment on RPMI-8226 leukemia; -49% (active) with OVCAR-8 ovarian; -9.58% (active) with OVCAR-5 ovarian; -51.9% (active) with OVCAR-4 ovarian; -60.2% (active) with SK-OV-3 ovarian. Besides, the growth is -57.3% (active) with IGROV1 ovarian; -36.9% (active) in the experiment with HS 578T breast; -10.9% (active) in the experiment on NCI/ADR-RES ovarian; -81.6% (active) in the experiment on T-47D breast; -51.4% (active) in the experiment on BT-549 breast; -88.5% (active) with MDA-MB-435 melanoma. Further, the growth with SW-620 colon was -75.2% (active); in the experiment on MCF7 breast, -78.6% (active); with HCT-116 colon, -40% (active); with HCC-2998 colon it was -77.4% (active); in the experiment on KM12 colon, -70.3% (active).
In the case of `CN(C)CCCNC(=O)c1cc(NC(=O)c2cc(NC(=O)c3ccc(C#Cc4ccccc4)cc3)cn2C)cn1C`, the growth is -46.3% (active) in the experiment with SR leukemia; -49% (active) in the experiment on RPMI-8226 leukemia; -0.647% (active) in the experiment with OVCAR-8 ovarian; 36.8% with OVCAR-5 ovarian; 43.6% with OVCAR-4 ovarian; 46.5% in the experiment with SK-OV-3 ovarian. Moreover, the growth in the experiment on IGROV1 ovarian is 34.3%; in the experiment with HS 578T breast, 31.7%; in the experiment with NCI/ADR-RES ovarian, 56.6%; with T-47D breast, -14.9% (active); with BT-549 breast, -15% (active); with MDA-MB-435 melanoma, -63.3% (active). Besides, the growth with SW-620 colon was -12.9% (active); in the experiment on MCF7 breast, -93.3% (active); in the experiment with HCT-116 colon it was -92.4% (active); in the experiment on HCC-2998 colon, -90.7% (active); in the experiment with KM12 colon, -64% (active); with MDA-MB-468 breast, -93.8% (active).
